Bioassay records from PubChem.
An excerpt weighted towards active compounds, which were near 19% of everything screened.
HT1080-NT tox: kills 2HG-producing HT-1080-NT fibrosarcoma cells. HT-1080-NT fibrosarcoma viability, CellTiter-Glo ATP luminescence, 48 h. Potency, µM (highest dose often 46.1 µM), inactives show top-dose activity, negative = less viability, actives largely listed as cytotoxic. 360,000 tested, 1.6% active. AID 686970;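 further: NT is the 2HG producing partner of a matched IDH1 knockdown line; potency means the concentration at half of the fitted maximal effect; 0% = DMSO-treated cells and -100% = media-only wells without cells; nearly all actives have a fitted effect of over 55% in size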
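Toxicity toward the 2HG-producing NT line was scored as %Activity, normalised to DMSO and no-cell wells, from CellTiter-Glo luminescence after 48 hours' treatment.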
HT1080 IDH1KD tx: HT-1080 IDH1 knockdown cell toxicity (counter line); 360,000 tested, 2% active; HT-1080 IDH1 knockdown viability, ATP luminescence, 48 h; Potency, µM (highest dose often 46.1 µM), inactives show top-dose activity, negative = toxicity, actives largely listed as cytotoxic; AID 686971;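 further: potency means the concentration at half of the fitted maximal effect; 0% = DMSO wells and -100% = cell-free medium wells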
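Viability of IDH1-knockdown HT-1080 fibrosarcoma cells was assessed by CellTiter-Glo after 48 h at 37 °C with titrated compound; concentration-effect curves were classified by fit quality and response size.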
DT40 TDP1 no CPT: qHTS for Inhibitors of human tyrosyl-DNA phosphodiesterase 1 (TDP1): qHTS in cells in absence of CPT. 420,000 tested, 15% active. AID 686978, 2013. DT40 Tdp1-/- hTDP1 cells, no CPT, ATP luminescence, 48 h. Potency, µM (titrated, usually from 46.2 µM), for the others: at the top dose activity change, negative = growth inhibition, most hits filed as inhibitors; further: potency means the concentration at half of the fitted maximal effect; nearly all actives have a fitted effect of over 55% in size
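Growth of hTDP1-complemented DT40 Tdp1-knockout cells is measured by ATP luminescence after at least 48 hr compound exposure at 37 °C, with DMSO substituting for the 20 nM CPT used in the parallel screen.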
TDP1 cell CPT: growth inhibition of DT40 Tdp1-/-;hTDP1 cells with camptothecin (screen for TDP1 inhibitors). chicken DT40 Tdp1-/-;hTDP1 cells + 20 nM CPT, ATP luminescence, 48 h. Potency, µM (highest dose often 46.2 µM), for inactives: top-dose activity change, negative = growth inhibition, usual class: inhibitors. 420,000 tested, 12% active. AID 686979; further: potency means the concentration at half of the fitted maximal effect; nearly all actives have a fitted effect of over 55% in size
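Chicken DT40 Tdp1-/- cells stably complemented with human TDP1 were seeded at 400 cells/well in medium containing 20 nM camptothecin, exposed to pin-transferred compounds, and grown at 37 °C for at least 48 hr. Viability was read as ATP luminescence.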
IL-1B inflam inh: inflammasome signaling inhibition, IL-1 beta readout; THP-1 LPS/ATP IL-1B secretion, AlphaLISA, 16 h; active compounds read low; activity change, % at 57.5 µM; 360,000 tested, 4.7% active; in the data active means activity change below about -50%; inconclusive means mostly about -30% to -49%
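THP-1 cells pretreated 1 hr with compounds (up to 57.5 uM final), then stimulated with LPS (250 ng/mL final) plus ATP (1.25 mM final); secreted IL-1B measured by AlphaLISA after 16 hr, decreased signal indicating inhibition.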
* hit, by the source's call; i = inactive; ? = inconclusive; nt = not tested or not shown; [ ] = another dose, or the depositor's remark. Unless noted, the call rests on the fitted dose curve; in most records, active means well fitted curve in the direction sought with a large enough effect; inconclusive means small, poorly fitted or top-dose-only effect, or another doubt; inactive means no such curve, though single readings can be large; an effect the other way counts as inactive or inconclusive. Unless noted, on the % scale 0 is the no-effect control and ±100 the full control effect.

SMILES	HT1080-NT tox	HT1080 IDH1KD tx	DT40 TDP1 no CPT	TDP1 cell CPT	IL-1B inflam inh
CC(C)(C)C(=O)O/N=C(\N)COc1cccc(Cl)c1	-6%	1%	-18%	-7%	11
Cc1cccc2c3c([nH]c12)CCNC3	-22%	-24%	-23%	8%	-7
CCOC(=O)Cn1c(-c2cccs2)cc2cc(Cl)ccc21	nt	nt	-28%	-22%	nt
COC(=O)c1ccc(C)c(NC(=O)C(CCSC)NC(=O)c2cc(OC)c(OC)c(OC)c2)c1 (stereo unspecified)	-20%	-1%	-16%	7%	20
O=C(NCc1cccc(Cl)c1)c1cccc(OC2CCN(C(=O)C3CC3)CC2)c1	?	-12%	21µM*	29µM*	i
Cn1nnnc1SCC(=O)NC(=O)Cc1ccccc1	3%	2%	6.5µM*	12µM*	41
O=C(NCCc1nnc2n1CCN(Cc1cc3ccccc3o1)CC2)c1ccoc1	nt	nt	-14%	-14%	nt
Cc1onc(-c2ccccc2)c1C(=O)OCC(=O)N1CCC(C)CC1	-3%	4%	5%	-12%	14
O=C(N/N=C/C=C/c1ccccc1)c1cccnc1	-1%	-6%	?	21µM*	-3
C=CCc1ccccc1OCCn1nnc2ccccc21	-7%	2%	23µM*	?	50
COc1cccc(-c2cnc3c(NC(C)=O)cc(-c4cccc(NS(C)(=O)=O)c4)cn23)c1	?	?	23µM*	26µM*	43
COc1cc(Nc2ncnc3onc(-c4ccc(Cl)cc4)c23)cc(OC)c1	nt	nt	21µM*	?	nt
COc1ccc2c(c1)c1c(c(=O)n(-c3cccc(C)c3)c(=O)n1CC(=O)NCC1CCCO1)n2C (stereo unspecified)	nt	nt	-17%	?	nt
O=[N+]([O-])c1cccc(COc2ccc(CN3CCCCC3)cc2)c1	-6%	-3%	23µM*	21µM*	-12
C=CCn1c(=O)c(C(=O)Nc2ccc(C)cc2)c(O)c2ccccc21	-2%	3%	12µM*	18µM*	38
COc1ccc(S(=O)(=O)N2CCN(c3cc(-c4ccccc4)nc4ncnn34)CC2)cc1	-7%	?	16µM*	21µM*	-69*
COc1cc(/C=C2\SC(=S)N(CCC(=O)N3CCCCC3)C2=O)cc(OC)c1OC	-15%	?	?	16µM*	-101*
CCN(CC)S(=O)(=O)c1ccc(C(=O)NCCOC(=O)c2ccc(F)cc2F)cc1	15%	20%	?	-14%	10
Cc1nc2ncnn2c(C)c1Cc1c(Cl)cccc1Cl	3%	5%	?	-29%	14
O=c1c2c([N+](=O)[O-])cc([N+](=O)[O-])cc2nc2ccccn12	-4%	1%	?	?	-12
O=C(NCC(=O)N1CCCCC1)c1sc2ccccc2c1Cl	7%	12%	-21%	-8%	?
CCn1cnc2sc(C(=O)N(Cc3ccc(N(C)C)cc3)Cc3ccco3)c(C)c2c1=O	-6%	-6%	?	?	-76*
O=C(COc1ccccc1)NCC(=O)N/N=C/c1cc(Br)ccc1OCc1ccccc1	-22%	?	16µM*	23µM*	-53*
CC(=O)NCCc1nc2cc(NC(=O)c3ccccc3C)ccc2n1C	4%	0%	11%	3%	0
CC(C)CN(C(=O)COC(=O)/C=C/c1ccc(Cl)c(Cl)c1)c1c(N)n(Cc2ccccc2)c(=O)[nH]c1=O	1%	2%	?	?	?
SMILES	HT1080-NT tox	HT1080 IDH1KD tx	DT40 TDP1 no CPT	TDP1 cell CPT	IL-1B inflam inh
CC(C)c1cn(CC[C@@H]2CC[C@H](NS(=O)(=O)c3ccc(F)cc3)[C@@H](CO)O2)nn1	13%	20%	-4%	22%	16
CN1C(=S)SC(/[N+]([O-])=C/c2c(F)cccc2Cl)C1(C)C (stereo unspecified)	22%	14%	-1%	28%	14
CC(C)(C)C(=O)N1CCN(c2ccc([N+](=O)[O-])c(NCc3cccnc3)c2)CC1	-12%	-21%	4.1µM*	4.1µM*	-5
O=C(CSc1nnc2ccccn12)N1CCc2ccccc21	14%	22%	-4%	0%	-7
COC(=O)COc1cc(OCC(=O)OC)c2c(-c3ccccc3)cc(=O)oc2c1	4%	6%	3%	-5%	57
CCOC(=O)Oc1c(OC)cc(C(=O)O[C@@H]2C[C@@H]3CN4CCc5c([nH]c6cc(OC)ccc56)[C@H]4C[C@@H]3[C@H](C(=O)OC)[C@H]2OC)cc1OC	15µM*	?	13µM*	23µM*	0
COc1nc(C#N)nc(N2CCCC2)n1	nt	nt	16µM*	?	nt
COc1ccc2sc(C)[n+](C)c2c1	17%	11%	18µM*	?	-13
O=C(N/N=C/c1cc(Br)cc([N+](=O)[O-])c1O)c1ccc(NC(=O)c2ccc(F)cc2)cc1	-1%	-25%	15µM*	23µM*	69
CCOC(=O)C1=C(C)NC(=O)NC1c1ccc([N+](=O)[O-])o1 (stereo unspecified)	1%	2%	-27%	?	-8
O=C(CC(SCCO)c1ccc(F)cc1)c1ccco1 (stereo unspecified)	1%	8%	16µM*	18µM*	-27
Cc1ccc(C(=O)Nc2ccc(Nc3ccccc3)cc2)cc1Br	-15%	-26%	4.1µM*	6.5µM*	nt
COC(=O)CC1C(=O)NCCN1C(=O)Nc1ccccc1 (stereo unspecified)	24%	18%	1%	1%	8
COc1cc(CNc2ccccc2Oc2cc(=O)n(C)c(=O)n2C)cc(OC)c1OC	1%	0%	?	?	23
COC(=O)c1ccc(N2C(=O)Nc3ccccc3N2O)cc1	1%	-8%	7%	2%	0
COc1cc(C(=O)NCCCN2CCCC2=O)ccc1OCc1ccc(Cl)cc1Cl	11%	6%	18µM*	13µM*	-52*
Cc1nc(SCC(=O)N(C)Cc2ccco2)c2c(C)c(C)sc2n1	-21%	?	?	16µM*	-5
Cc1ccc(S(=O)(=O)N2CCC(c3nc4c(nnn4Cc4ccccc4)c(=O)[nH]3)CC2)cc1	?	-11%	-28%	?	-16
O=C(CSc1nc(Nc2ccccc2)nc(N2CCOCC2)n1)Nc1ccccc1Cl	-6%	-4%	11µM*	16µM*	-7
